VLA-4 inh: inhibition in a human VLA-4 binding assay | VLA-4 expressing cells, ligand binding flow cytometry | inhibition, % (about 7 µM as worked out from the volumes in the protocol) | P13612 | actives 0.2% (n = 330,000); in the data active means inhibition above about 50%
Target sequence (P13612 whole entry, looked up): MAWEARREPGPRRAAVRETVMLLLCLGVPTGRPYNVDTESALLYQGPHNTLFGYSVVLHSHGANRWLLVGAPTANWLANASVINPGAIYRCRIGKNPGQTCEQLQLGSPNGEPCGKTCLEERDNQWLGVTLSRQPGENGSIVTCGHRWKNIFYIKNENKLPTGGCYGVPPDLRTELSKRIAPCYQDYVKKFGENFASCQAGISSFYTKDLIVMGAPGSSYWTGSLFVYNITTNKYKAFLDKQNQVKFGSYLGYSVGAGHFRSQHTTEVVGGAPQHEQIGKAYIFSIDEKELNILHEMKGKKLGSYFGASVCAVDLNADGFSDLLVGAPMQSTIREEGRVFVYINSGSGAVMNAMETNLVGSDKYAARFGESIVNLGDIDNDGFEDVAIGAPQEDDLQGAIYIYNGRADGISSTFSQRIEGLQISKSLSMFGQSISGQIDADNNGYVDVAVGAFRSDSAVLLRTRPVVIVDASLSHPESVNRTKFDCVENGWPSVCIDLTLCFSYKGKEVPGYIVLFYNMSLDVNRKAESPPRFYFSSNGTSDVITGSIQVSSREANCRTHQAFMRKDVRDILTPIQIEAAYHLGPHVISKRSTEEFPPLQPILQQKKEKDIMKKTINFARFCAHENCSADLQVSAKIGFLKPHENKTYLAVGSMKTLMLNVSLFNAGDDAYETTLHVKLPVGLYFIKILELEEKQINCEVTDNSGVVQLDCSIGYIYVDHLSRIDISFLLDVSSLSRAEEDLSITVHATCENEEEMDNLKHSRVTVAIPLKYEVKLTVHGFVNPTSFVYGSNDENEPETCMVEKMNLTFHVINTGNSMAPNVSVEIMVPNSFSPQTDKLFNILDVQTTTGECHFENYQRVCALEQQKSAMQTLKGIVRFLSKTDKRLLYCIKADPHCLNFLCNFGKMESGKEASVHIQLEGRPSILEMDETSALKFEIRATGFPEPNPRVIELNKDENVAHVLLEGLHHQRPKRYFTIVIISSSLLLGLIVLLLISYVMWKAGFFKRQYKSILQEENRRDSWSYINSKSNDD
ALR inh: blocks human ALR sulfhydryl oxidase activity. purified ALR, DTT oxidation, H2O2 HRP-luminol luminescence. inhibition, % (no concentration beside the values). actives 3.8% (n = 290,000). AID 485317;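 active means mean replicate inhibition above about 79%, with every replicate also reaching it, limit read from the data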
A1 inh: inhibitors of the anti-apoptotic protein A1, read as caspase activation; MEF A1-2A-BIM cells, Caspase-Glo 3/7 luminescence, 3 h; percent of clofoctol response, vehicle zero; caspase activation, % (concentration not given with the values); actives 0.066% (n = 330,000);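 active means over half of replicate activation scores above 10%, or exactly half above 10 with the replicate mean above 10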
Efflux pump inh: antifungal efflux pump inhibition, Nile Red retention; actives 0.44% (n = 330,000); AID 485275; inhibition, % at 10 µM; S. cerevisiae Candida pump triplex;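 active means plate passing quality check with inhibition over a set limit, or well fluorescence over plate mean plus 4 SD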;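 further: Nile Red retained in pooled yeast measured as flow cytometry median fluorescence; higher means more Nile Red kept so more efflux inhibition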
Mot1-301 SUMO: blocks SUMOylation pathway, rescuing yeast Mot1-301 growth; S. cerevisiae Mot1-301 growth rescue, ATP luminescence, 38.5C; percent above DMSO median, 100 means doubled; growth rescue, % at 18.8 µM; actives 1% (n = 320,000);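 active means every valid replicate shows activation above 250% relative to neutral control wells; inactive means the rest, any valid replicate at or below 250%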
AHR act: activators of human aryl hydrocarbon receptor; AHR-responsive luciferase reporter cells, luminescence; AID 2796; actives 2.5% (n = 320,000); activation, % at 5 µM; in the data active means activation above about 47%
Yeast cmpd fluor: flagged as fluorescent in efflux inhibitor counter-screen | AID 588517 | shares compounds with Efflux pump inh | S. cerevisiae AD/pABC3, compound fluorescence, flow cytometry | fluorescence ratio to DMSO, % at 10 µM | actives 4% (n = 1,700);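 active means fluorescence ratio to DMSO above its plate's cutoff, the plate mean ratio plus 5 SD, cut at about 210% in these data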;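 further: unstained yeast with no Nile Red so the signal is compound autofluorescence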
Mdr1 pump inh: inhibitors of Candida albicans Mdr1 efflux pump. shares compounds with Efflux pump inh. S. cerevisiae AD/CaMDR1, Nile Red efflux, flow cytometry. inhibition, % at 10 µM. actives 1% (n = 1,700); in the data active means inhibition above about 26%;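 further: higher means more Nile Red retained so more efflux inhibition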
Cdr2 pump inh: inhibitors of Candida albicans Cdr2 efflux pump; shares compounds with Efflux pump inh; Nile Red retention ratio vs DMSO, % at 10 µM; AID 588520; actives 4% (n = 1,700); S. cerevisiae AD/CaCDR2, Nile Red retention, flow cytometry; in the data active means Nile Red retention ratio vs DMSO above about 190%;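 further: higher ratio means more blocking of Cdr2 efflux of the dye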
CaCdr1 efflux inh: Candida Cdr1 efflux pump inhibition; shares compounds with Efflux pump inh; S. cerevisiae AD/CaCDR1, Nile Red efflux, flow cytometry; inhibition, % at 10 µM; actives 1% (n = 1,700);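 active means inhibition above the screen-wide mean plus twice its standard deviation, cut at about 32% in these data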
A number is an active result; – = inactive; · = not tested or not shown; + = active, no number. Shown are actives, neighbours in structure and some others; about 7.2% of the full set was active somewhere.

SMILES | VLA-4 inh | ALR inh | A1 inh | Efflux pump inh | Mot1-301 SUMO | AHR act | Yeast cmpd fluor | Mdr1 pump inh | Cdr2 pump inh | CaCdr1 efflux inh
Cc1ccc(S(=O)(=O)/N=C(\c2ccccc2)N(C)S(=O)(=O)c2ccc(C)cc2)cc1 | – | – | – | – | – | – | · | · | · | ·
CCCCCCOc1ccc(/C(C)=N/NC2=NCCN2)cc1[N+](=O)[O-] | – | – | – | – | – | – | · | · | · | ·
CCCn1c(N)c(C(=O)CSc2nnnn2-c2ccc(O)cc2)c(=O)n(C)c1=O | – | – | – | – | – | – | · | · | · | ·
CCOC(=O)/C(C#N)=C/C1=C(N2CCOCC2)C(C)(C)OCC1 | – | – | – | 0.9 | – | – | – | – | – | –
O=c1[nH]cc([N+](=O)[O-])cc1Br | – | – | – | – | – | – | · | · | · | ·
C[C@H](CO)N1C[C@H](C)[C@@H](CN(C)S(=O)(=O)c2cccs2)Oc2c(NC(=O)Nc3ccc4c(c3)OCO4)cccc2C1=O | – | – | – | – | – | – | – | – | – | –
CCN(Cc1ccccc1)C(c1ccncc1)c1nnnn1C(C)(C)C (centres undefined) | – | – | – | 0.4 | – | – | – | – | – | –
c1ccc2c(c1)OCC(c1nnc3sc(-c4cnccn4)nn13)O2 (centres undefined) | – | – | – | – | – | – | · | · | · | ·
CC(=O)N1CCN(c2ccc(NC(=S)NC(=O)c3ccccc3)cc2)CC1 | – | – | – | 5.8 | – | – | – | – | – | –
CCN(CC)c1ccc(/C=c2\sc3nnc(-c4ccccc4Cl)n3c2=O)cc1 | – | – | – | 0.7 | – | – | 270.8 | – | – | –
O=C(c1cc2c(ccc3ccccc32)o1)N1CCN(c2ncc(C(F)(F)F)cc2Cl)CC1 | – | – | – | 51.7 | – | – | – | – | – | –
O=C(CCN1CCCCCC1)Nc1ccc2c(c1)OCCO2 | – | – | – | 0.6 | – | – | – | – | – | –
Cc1oc(-c2ccccc2F)nc1CS(=O)(=O)CC(=O)N1CCCCCC1 | – | – | – | – | – | – | · | · | · | ·
Cc1ccc2[nH]c(C(=O)O)c(NC(=O)[C@@H]3C[C@@H]3c3ccccc3)c2c1 | – | – | – | – | – | – | · | · | · | ·
CCN(CC)c1ccc(/C=c2/sc3nnc(-c4ccccc4C)n3c2=O)cc1 | – | – | – | 0.6 | – | – | 214.9 | – | – | –
O=C1/C(=C\c2ccc(-c3ccccc3Cl)o2)SC(=S)N1CC1CCCO1 (centres undefined) | – | – | – | 0.5 | – | – | – | – | – | –
CN(C)c1cccc(C(=O)NNC(=O)C23CC4CC(CC(C4)C2)C3)c1 | – | – | – | – | – | – | · | · | · | ·
O=c1ccc2cc3ccoc3cc2o1 | – | · | – | – | – | – | · | · | · | ·
CCOc1ccc(-c2c(C(=O)N/N=C(\C)c3ccccc3OC)nnn2-c2nonc2N)cc1 | – | – | – | – | – | – | – | – | – | –
N/C(=N\OC(=O)Cc1ccccc1)c1ccccc1Cl | – | – | – | – | – | – | – | – | – | –
COc1ccc(NC(=S)Nc2ccccc2)c(OC)c1 | – | – | – | 1.1 | – | – | – | – | – | –
Cc1nn(-c2ccc([N+](=O)[O-])cc2)c2c1C(c1ccc(OC(F)F)cc1)N1C(=N2)C(=O)Nc2ccccc21 (centres undefined) | – | – | – | 1.6 | – | – | – | – | – | –
CCN(CC)CCCn1c2c(c(SCC(=O)Nc3cc(OC)cc(OC)c3)nc1=O)CCC2 | – | – | – | – | – | – | · | · | · | ·
O=C(COc1ccc(Cl)cc1Cl)NC1CCSC1=O (centres undefined) | – | – | – | 1.7 | – | – | – | – | – | –
CC(C)OP(=O)(OC(C)C)C(Nc1ccccc1)c1ccc2c(c1)OCO2 (centres undefined) | – | – | – | – | – | – | · | · | · | ·
SMILES | VLA-4 inh | ALR inh | A1 inh | Efflux pump inh | Mot1-301 SUMO | AHR act | Yeast cmpd fluor | Mdr1 pump inh | Cdr2 pump inh | CaCdr1 efflux inh
O=C1[C@H](CC[C@H](O)c2ccc(F)cc2)[C@@H](c2ccc(O)cc2)N1c1ccc(F)cc1 | – | – | – | – | – | – | · | · | · | ·
COc1cc(/C=N/NC(=O)CSc2ccccn2)ccc1OC(C)C | – | – | – | – | – | – | · | · | · | ·
CCOCc1nnc(NC(=O)COc2ccc3c(c2)OCO3)s1 | – | – | – | 1.7 | – | – | – | – | – | –
Cc1cc(NS(=O)(=O)c2ccc(NC(=O)C(CC(C)C)N3C(=O)c4ccccc4C3=O)cc2)nc(C)n1 (centres undefined) | – | – | – | 0.9 | – | – | – | – | – | –
Cc1ccc(OCC(=O)Nc2cnn(CCCC(=O)O)c2)c([N+](=O)[O-])c1 | – | – | – | 3.9 | – | – | – | – | – | –
COc1ccccc1NC(=O)CSc1nc(=O)n(Cc2ccncc2)c2c1CCCC2 | – | – | – | – | – | – | · | · | · | ·
Cc1cccc(NC(=S)N(CCN(C)C)Cc2cccs2)c1 | – | · | – | 1.0 | – | – | – | – | – | –
Cc1cc(C)c(NC(=O)C2CC3CCC2C3)c(C)c1 (centres undefined) | – | – | – | – | – | – | · | · | · | ·
CCC(Sc1nncn1C)C(=O)Nc1ccccc1OC (centres undefined) | – | – | – | 0.5 | – | – | – | – | – | –
O=C(CSc1nc(=O)n(CCN2CCOCC2)c2c1CCCC2)Nc1cccc([N+](=O)[O-])c1 | – | – | – | – | – | – | · | · | · | ·
O=C(O)/C=C/c1cn(-c2ccccc2)nc1-c1ccc(-c2ccc([N+](=O)[O-])cc2)o1 | – | – | – | 0.9 | – | – | – | – | – | –
CCCCN(C(=O)c1c(C)noc1C)c1c(N)n(CCCC)c(=O)[nH]c1=O | – | – | – | – | – | – | · | · | · | ·
CC(=O)N[C@@H](C)c1nc2ccccc2n1CCNC(=O)[C@H]1CCCN1c1nc(CN2CCCCC2)cs1 | – | – | – | – | – | – | · | · | · | ·
COc1ccccc1-c1nc(C(N)=O)c2[nH]c(=O)n(-c3cccc(C)c3)c2n1 | – | – | – | 0.4 | – | 66.0 | – | – | – | –
O=C(CNC(=O)c1ccccc1)OCC(=O)c1ccccc1Cl | – | – | – | – | – | – | · | · | · | ·
COc1ccc(/C(C)=N/Nc2cccc(C(=O)O)c2)cc1OC | – | – | – | – | – | – | · | · | · | ·
COc1ccc2c(/C=C/c3cc[n+](C)cc3)c[nH]c2c1 | – | – | – | 9.1 | – | – | + | – | 255.6 | –

From PubChem BioAssay
